# Screening data deposited in PubChem by several laboratories.
# DAT uptake mod – human DAT dopamine uptake with cocaine, either direction; actives 1.3% (n = 110,000); LLC-PK1 hDAT cells, [14C]-dopamine uptake with cocaine IC80; actives deviate in either direction; B-score at 10 µM; AID 449768;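 active = Z score or B-score, a plate-position-corrected score, falls beyond the plate's 99.7% confidence bounds, in either direction; inactive = both scores lie inside the 99.7% bounds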;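 also: scored against the spread of the other compound wells on the same plate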
# PostGolgi yeast – growth inhibition of a yeast mutant, post-Golgi transport screen. post-Golgi transport phenotypic cell assay. inhibition, % at 10 µM. actives 0.9% (n = 98,000). AID 739;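 also: yeast cells grown in 1536-well plates; yeast grown about 18 h at 30C before absorbance read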
# Smad3 inh – inhibitors of human Smad3 transcription factor binding | AID 630 | P84022 | actives 0.29% (n = 88,000) | TR-FRET Smad3/Dy647-FoxH1 peptide binding, europium anti-His | inhibition, % at 25 µM;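 active = compounds that reduce the energy-transfer binding signal between the protein and its labelled peptide by more than half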;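 also: 0% = Smad3 plus labelled peptide maximal FRET and 100% = peptide-only background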
# TNAP act mid DEA – activators of human TNAP at intermediate phosphate acceptor; P05186; purified TNAP, CDP-star luminescence, 100 mM DEA, 30 min; hits give high values; scale: 0 levamisole-inhibited, 1 vehicle-only enzyme; activation factor at 20 µM; 64,000 tested, under 10 active; AID 813;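 active = activation factor of at least 2 at 20 µM, relative to controls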
# Target sequence (P05186 whole entry, looked up): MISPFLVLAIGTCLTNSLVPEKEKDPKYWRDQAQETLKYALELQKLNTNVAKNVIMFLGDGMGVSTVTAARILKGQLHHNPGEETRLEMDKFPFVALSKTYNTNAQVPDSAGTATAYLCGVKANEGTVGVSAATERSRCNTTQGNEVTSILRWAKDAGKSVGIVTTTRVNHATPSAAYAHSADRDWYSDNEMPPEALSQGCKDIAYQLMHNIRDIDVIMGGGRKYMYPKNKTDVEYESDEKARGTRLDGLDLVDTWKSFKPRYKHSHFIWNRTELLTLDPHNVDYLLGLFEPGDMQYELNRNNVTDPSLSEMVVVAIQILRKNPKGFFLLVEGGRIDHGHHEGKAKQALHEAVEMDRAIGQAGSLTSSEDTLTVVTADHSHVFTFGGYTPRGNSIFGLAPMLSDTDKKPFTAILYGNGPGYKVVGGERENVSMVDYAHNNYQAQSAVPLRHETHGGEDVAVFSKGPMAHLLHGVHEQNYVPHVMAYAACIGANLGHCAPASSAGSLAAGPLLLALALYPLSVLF
# PostGolgi ctrl – growth of the yeast control strain, post-Golgi counter-screen. efflux-deficient yeast background strain, growth absorbance A615, 16 h. inhibition, % at 10 µM. actives 5% (n = 98,000). AID 738
# Cav32 inh – blocks human Cav3.2 T-type calcium channel; O95180; Cav3.2-expressing cells, Fluo-4 calcium fluorescence FDSS; hits give low values; AID 449739; actives 4% (n = 100,000); B-score at 10 µM;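 active = single-dose well whose peak fluorescence ratio is a statistical outlier from its plate by either plate-standardised score or position-corrected B-score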
# * hit, by the source's call; / = not tested or not shown; [ ] = dose if it differs, or a comment. Rows were chosen to be rich in hits. Some 8.7% of all compounds tested hit in one or more screens of this group. Rule as the data show it, unless noted: active = inhibition above about 30%; inactive = the rest.
SMILES,DAT uptake mod,PostGolgi yeast,Smad3 inh,TNAP act mid DEA,PostGolgi ctrl,Cav32 inh
O=C(CSc1n[nH]c(-c2cccs2)n1)N1CCN(S(=O)(=O)c2ccccc2)CC1,-0.18,6,-2,0.9,-4,1.1
COc1ccccc1OCC(O)Cn1c(Br)nc2c1c(=O)[nH]c(=O)n2C (stereo not given),-0.3,2,6,0.9,6,-0.0075
CCOC(=O)C1=C(C)N(C)C(C)=C(C(=O)OCC)C1c1cccnc1,0,-2,-1,0.8,16,0.32
CCC(C)Oc1nc(C)cc(C)c1S(=O)(=O)c1ccccc1C (stereo not given),-0.82,-6,/,/,16,1.3
COC(=O)c1cc(NC(=O)Nc2cccc(Cl)c2)ccc1Cl,-0.52,25,/,/,41*,0.014
CCCCC(NC(=O)c1ccccc1)C(=O)OCC(=O)N1c2ccccc2Sc2ccccc21 (stereo not given),-0.47,0,/,/,12,-7.2*
CCC(=O)Nc1nc(-c2ccccc2)ns1,0.47,/,-16,/,/,-0.018
O=S(=O)(c1ccc(-c2csc(-c3cccnc3)n2)cc1)N1CCCCC1,-0.82,-1,17,0.9,41*,-0.23
Cc1cc(C)n2nc(SCCC(=O)NCCc3ccccc3)nc2n1,-9.7e-05,-10,-1,/,3,2.6
Cc1ccc2nc3c(cc2c1)CN(Cc1ccco1)C(=NCC1CCCO1)S3 (stereo not given),0.87,-1,2,0.9,43*,-1.1
CSc1ccccc1NC(=O)c1onc(C)c1Cl,-0.33,0,2,0.9,9,-0.2
Cn1c(=O)c2c(nc(NCc3ccco3)n2CC(O)COc2ccccc2)n(C)c1=O (stereo not given),/,-1,-5,0.9,40*,/
Cc1ccc(C(C(=O)NCc2ccccc2)N(C(=O)c2csnn2)c2cccc3ccccc23)o1 (stereo not given),1.7,6,-1,/,12,-7*
COc1ccc(CCNC(=O)c2cnccn2)cc1,0.047,-10,-1,0.9,-7,0.39
Cc1nc2c(Br)cc(Br)cc2cc1O,-0.55,3,10,/,37*,-5.1*
Cc1c(C)[n+](=O)c(-c2ccco2)c(C)n1[O-],-0.86,-1,4,0.9,31*,-0.2
CCOC(=O)C1=C(C)N(C)C(=O)NC1c1ccccc1OC (stereo not given),0.8,-2,13,1,2,0.1
Cn1c(C(=O)NCCN2CCOCC2)cc2c(=O)n(C)c3ccccc3c21,1.4,-5,-6,1,18,0.25
CCOc1ccccc1N(CC(=O)Nc1ccccc1C(=O)O)S(C)(=O)=O,-0.19,11,6,1,7,0.6
O=C(Nc1cccn(Cc2ccc(F)cc2)c1=O)NC1CCCCC1,2.3*,-2,-2,/,16,-3
CCOC(=O)c1c(-c2cccs2)csc1NC(=O)CN1CC(C)OC(C)C1 (stereo not given),2.2,-3,10,0.9,43*,-1.1
C=C(Br)CN(C)CC(=C)Br,/,/,0,/,/,/
CCOC(=O)c1c(-c2cccs2)csc1NC(=O)CSc1ncn[nH]1,-0.79,-3,6,1.1,19,-4.7*
Cc1cccc(NC(=S)NNC(=S)NCc2ccccc2)c1,-0.061,-4,-9,/,4,-0.82
Cn1c2c(c(=O)n(C)c1=O)C(C(F)(F)F)(C(F)(F)F)N=C(c1ccccc1Cl)N2,-1.7,31*,/,/,21,3
SMILES,DAT uptake mod,PostGolgi yeast,Smad3 inh,TNAP act mid DEA,PostGolgi ctrl,Cav32 inh
Cc1[nH]nc(N=CC2=C(O)CC(C)(C)CC2=O)c1-c1ccccc1,-0.01,3,5,1.1,15,-0.057
Cc1onc(-c2ccccc2)c1-c1nc2ccccc2c(=O)o1,0.26,12,3,/,32*,1.4
O=C(Nc1nccs1)c1cc2c(s1)CCCCC2,4.3*,-10,5,/,26,-4.9
CCCCCn1c(=O)[nH]c2cc(C(=O)NCCCN(CC)CC)ccc2c1=O,-3.7*,-4,-9,0.9,7,0.43
COCCN1Cc2cccc(C(=O)NCc3cccnc3)c2C1=O,-0.44,-15,4,1,1,0.86
Cc1cccc(N2CCN(C(=O)c3ccc(NS(=O)(=O)c4c(C)noc4C)cc3)CC2)c1C,2.2,5,-2,0.9,14,-7.2*
CCOC(=O)C1=C(C)N(C)C(=O)NC1c1cccc(O)c1 (stereo not given),-0.58,-2,/,0.9,18,0.34
CNc1oc(-c2cccs2)nc1C#N,/,-9,-8,0.9,0,/
Cc1cccc2cc(CN(CC3CCCO3)S(=O)(=O)c3ccccc3)c3nnnn3c12 (stereo not given),/,/,-4,0.9,/,/
COc1cc(/C=c2\sc3nc(-c4ccncc4)nn3c2=O)ccc1OC(C)=O,/,2,84*[fluorescence artefact?],0.9,12,/
COc1cccc(-c2nn(C)c3sc(C(=O)NCc4ccc5c(c4)OCO5)cc23)c1,1.3,-9,-11,0.9,30*,-1.8
Cc1cccc(Nc2nc(-c3ccccn3)cs2)n1,0.85,25,2,1.7,13,-3.6*
CSc1nc2ccc(NS(=O)(=O)c3ccc(Cl)s3)cc2s1,0.02,-1,10,1,40*,-5.6*
COc1cc(C(=O)Nc2ccc(-n3cnnn3)c(C)c2)cc(OC)c1OC,-0.071,-3,-1,1,10,-4.4*
Cc1ccc2nc(NCCCO)nc(-c3ccccc3)c2c1,3.1*,-3,7,/,25,/
CCN(CC)S(=O)(=O)c1ccc(NS(=O)(=O)c2cccc(C)c2)cc1,1.6,0,-1,1,-3,-4.6*
Cc1cc(C)c2c(=O)[nH]n(C3CCOC(C)(C)C3)c2n1 (stereo not given),-0.19,-1,4,0.9,4,0.36
O=C(Nc1nnc(C(F)(F)F)s1)C1COc2ccccc2O1 (stereo not given),-2.1,-2,4,/,23,-4.2*
CC(C)(C)n1nnnc1C(c1cc2cc3c(cc2[nH]c1=O)OCCO3)N1CCSCC1 (stereo not given),-0.41,2,-1,0.9,-1,1.2
CCCC12CN(C(=O)c3ccc(OC)cc3)CC(C)(CN(C(=O)c3ccc(OC)cc3)C1)C2=O,1.5,2,1,1,5,0.87
Cc1cccc(NC(=O)CSc2nc3ccccc3c3nc(CCc4c(C)n[nH]c4C)nn23)c1,3.8*,0,10,/,17,-2
OC(CNCc1ccccc1)(c1ccc(F)cc1)c1ccc(F)cc1,-0.2,11,/,/,12,-2.7
Cc1ccc(SCCNC(=S)Nc2ccccc2)cc1,0.026,-3,4,/,17,-6.1*
CSc1nc(C)cc(C)c1S(=O)(=O)c1ccccc1C,-1.4,2,/,/,12,-6.5*
CCSc1nc2ccccc2n1CC(=O)N1CCCCC1,-1.4,7,-5,1,18,1.8
CCc1nc(C)cn1S(=O)(=O)c1cc(Cl)c(OC)cc1Cl,-0.68,7,-8,/,5,-2.5
Cc1ccc(NC(=O)/C(=C\C=C\c2ccccc2)NC(=O)c2ccccc2)cc1,1.5,-3,/,/,9,-5.3*
